# Results from the supplement of paper PMC10681739.
# What was measured:
# ETS1 [1] = target: T1, ETS1 (UniProt P14921); test: ETS1 binding intensity (PBM fluorescence), ETS1 alone (arbitrary fluorescence units); higher = stronger binding; details: ETS1 concentration 1 nM; RUNX1 concentration 0 nM
# T1 sequence: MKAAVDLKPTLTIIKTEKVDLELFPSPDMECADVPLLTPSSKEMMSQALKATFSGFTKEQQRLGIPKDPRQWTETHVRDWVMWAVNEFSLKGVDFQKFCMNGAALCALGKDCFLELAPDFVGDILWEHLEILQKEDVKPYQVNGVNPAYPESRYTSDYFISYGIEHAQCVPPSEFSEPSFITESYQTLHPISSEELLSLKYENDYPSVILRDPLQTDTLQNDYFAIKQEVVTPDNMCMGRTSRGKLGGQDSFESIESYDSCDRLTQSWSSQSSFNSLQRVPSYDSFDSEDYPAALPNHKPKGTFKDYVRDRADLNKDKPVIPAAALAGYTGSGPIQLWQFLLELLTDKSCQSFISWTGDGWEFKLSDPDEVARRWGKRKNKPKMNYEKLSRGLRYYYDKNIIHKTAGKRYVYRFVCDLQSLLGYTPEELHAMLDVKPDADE
# RUNX1 [2] = target: RUNX1 (UniProt Q01196); test: RUNX1 binding intensity (PBM fluorescence), RUNX1 alone (arbitrary fluorescence units); higher = stronger binding; details: RUNX1 concentration 2 nM; ETS1 concentration 0 nM
# Procedure: (§1)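 Cooperative gcPBM on 36-bp genomic probes with neighbouring ETS1 and RUNX1 sites. Recombinant human RUNX1 (2 nM) was incubated alone or with ETS1 (25 nM) and detected with anti-RUNX1 antibody plus Alexa488 secondary. Values are medians over 4 replicate spots; the RUNX1+ETS1 data were normalised to the RUNX1-only data. The probes sit in constant array flanks that are not printed.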
# ETS1 [3] = target: T1, ETS1; test: ETS1 binding intensity (PBM fluorescence) in presence of RUNX1, normalised to ETS1-only experiment (arbitrary fluorescence units); higher = stronger binding; details: ETS1 concentration 1 nM; RUNX1 concentration 25 nM
# RUNX1 [4] = target: RUNX1 (UniProt Q01196); test: RUNX1 binding intensity (PBM fluorescence) in presence of ETS1, normalised to RUNX1-only experiment (arbitrary fluorescence units); higher = stronger binding; details: RUNX1 concentration 2 nM; ETS1 concentration 25 nM
# Procedure: as §1
# 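Wherever RUNX1 binding intensity (PBM fluorescence) in presence of ETS1, normalised to RUNX1-only experiment is given: Full-length recombinant human ETS1 or RUNX1 bound to double-stranded 36-bp genomic probes on microarrays, detected by protein-specific primary antibody and Alexa488 secondary, spot fluorescence as median of four replicate spots.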
# 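Wherever RUNX1 binding intensity (PBM fluorescence), RUNX1 alone is given: Full-length recombinant human RUNX1 bound to double-stranded 36-bp genomic probes on a high-density microarray, scored as Alexa488 fluorescence per spot via anti-RUNX1 antibody, median of four replicate spots.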
# Chain of RUNX1 (Q01196 whole entry): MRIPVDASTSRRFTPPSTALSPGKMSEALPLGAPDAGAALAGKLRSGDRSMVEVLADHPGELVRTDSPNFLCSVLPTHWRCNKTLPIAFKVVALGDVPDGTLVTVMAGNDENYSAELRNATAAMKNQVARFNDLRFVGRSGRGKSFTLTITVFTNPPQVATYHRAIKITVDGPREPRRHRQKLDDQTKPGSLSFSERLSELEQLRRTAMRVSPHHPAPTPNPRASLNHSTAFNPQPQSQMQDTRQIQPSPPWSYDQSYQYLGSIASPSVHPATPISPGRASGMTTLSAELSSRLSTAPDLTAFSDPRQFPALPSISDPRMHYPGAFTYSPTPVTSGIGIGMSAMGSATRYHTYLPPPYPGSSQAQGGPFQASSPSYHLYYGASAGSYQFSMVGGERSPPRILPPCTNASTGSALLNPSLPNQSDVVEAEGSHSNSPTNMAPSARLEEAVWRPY
Sequence,ETS1 binding intensity (ETS1 [1]),RUNX1 binding intensity (RUNX1 [2]),ETS1 binding intensity (ETS1 [3]),RUNX1 binding intensity (RUNX1 [4])
GAATGACAGAAGCGGAAACCACATGAAAAAGGTGTT,2010,913,4230,1360
TCCAGCCCCACCGGAAGTGGATGTGGTTAATCTAGT,28800,955,56400,6380
CTAAACCGGAAGCCGCCCCTCTGACCGCTCTAAAAC,5350,1070,5990,2010
CAATGGATGGCCACATCCTCACCACAAACTGAGTCA,368,939,647,1360
AGGCAAACAGGATGTTCCTCTCCCACATGCAGACTT,4200,806,3770,1300
TTCGGATTCCCGGAAGAACCCGCAGCAGCTCCCAGG,792,789,1020,1190
GCCATGGCCACTTCCTGCTTGTAACCACAGCCCAGA,4430,1210,13200,5520
GGACCCAGCAGAGGATGTGGTTACAGGGCCATGATA,720,836,5450,2170
GTTCTTATCCTGTGGCTCGTTTGTGGTTACTGACAT,425,4330,741,4260
AAGACAACATCCTGCCGGCACAGCCTGCGGGTTACT,576,720,1480,1420
CCATATCTGGCTTCCTAAGGAGGAACCACAAACCGT,375,1040,828,1080
ACTAGAAGCGGAAGTAGTTGTGGGCGCCTTTGCAAC,5720,662,7470,1410
GACTTGGGGGAAGTGGCTTGGTTTGCGTGGTTTCTC,433,952,546,1060
TAAGAAAAACAGTCATCCTGCGGTTTCCATTTGTGA,351,6290,1080,5090
GCACACCGGAACTCACACCTGAAACCACAGAACCAA,868,2180,4300,5220
GCCACACAGGCAGGAAAGCCACAGCCCACGTCTCCG,471,867,378,885
AGGCCGTGCAGGAAATGAGACCCACAGCCACGTCAC,1800,789,2180,977
GTTCTCAGCTTCCTGTTCACAGAGAAACCTCAGACA,1370,946,1560,1390
AGGTTCCGGCGAAAGTGACCGAAAGTAACCGCCGGG,351,670,518,967
AAACATCATAGGAAGTGGATTTTGTGGTGAGAGACA,1160,870,3880,1130
TGAAGTTGGTGTTTTCCGGGGGCGGTTTTTCCATTG,504,897,451,969

Sequence,ETS1 binding intensity (ETS1 [1]),RUNX1 binding intensity (RUNX1 [2]),ETS1 binding intensity (ETS1 [3]),RUNX1 binding intensity (RUNX1 [4])
GGGCCCTTCCTGTGGCGCCTGCCGAGCTGTGGTTGG,388,716,496,1380
GGTGGCCGCCGGAAGTGTGACCGCGGGAGGGGAGTG,7650,743,25500,2690
CCGGCAGGAAGTTAGCATGGGCGGACCACACGGGGG,1400,1470,1530,1590
CAGACCAGCCCAGGAAACAAGGAACCACAAAGCCAC,656,842,2260,992
TGTTGTAGGGGAAGTGGTGTGTGGTATTCCTGGGGA,797,811,1690,1070
CTAGCAGGAAACAGACAGACCCAGCCACAGAATCTC,470,919,519,884
GGGCAGGGCATTTCCTTTGTGGCTGGTGCTCACGGA,493,710,413,1360
CGAACGCCGGACGTTCTGGGCACGTGACCGCCACCC,643,863,1100,938
AGGCAGCACAGGAAGTTATAACCACATGTACACTTG,3790,781,11900,1960
GGACTTCCTGAACTGGGAGGTCACCGACCACAACCT,354,831,671,1740
GGTTCGCGGCTTCCGGGACATTTGTACCGCAGGGGG,960,759,2330,1510
CTTACAGTCACAACAGGATGTGGTTTGACATTTACT,6780,869,32800,3860
GGAGCATCCCGGAAGTCGTCACTGCGGCCGCTCCCG,6420,690,8070,1770
ACTACAGGAGGAAACTACAGCCTAAACCACATGCAA,510,975,1010,892
ACCCACTTCCTGTTAGAGCATCTTTGCAACCACAGG,2010,933,3230,3000
GACAGCAACTCCACTTCCTGTGGGCGAGGGCCCTGT,1850,835,2270,1790
GCCCCGGAAGCTCCTTAAGGAGGACCGTGTGGGTTT,605,746,718,944
TTTCACTTCCGGCATGTTTTTCACCCACAGGGATAT,3910,1130,3980,2750
GGCAGCAAGAAAGGAAATAGTGTGGTTGGGTGGAGA,1050,846,1640,1010
AGCGGCCTGGGAGGAGGATGTGGTTACGTGGAGACC,1120,996,15200,1510
